Compounds without any hit were thinned out: in the full panel of roughly 83,000, 20% have a hit.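 Values shown are percent growth following 48 h exposure of cells in 96-well plates to a single concentration of compound; below 10 was considered active.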 Calls of active or inactive are those of the source.
test system: A549/ATCC NSCLC; assay: NCI-60 one-dose screen, 48 h (100 = growth as untreated, 0 = no growth, -100 = all killed); details: 10 µM unless noted

| Compound | growth |
| --- | --- |
| O=c1oc2ccccc2c(Cl)c1Cl | 89.6% (inactive) |
| O=C1NC(=Nc2ccc(Cl)cc2)S/C1=C\c1cn(-c2ccccc2)nc1-c1ccccc1 | 34.9% (inactive) |
| COc1ccccc1NC(=O)N/C(N)=N/c1nc2ccccc2s1 | 25.1% (inactive) |
| Cc1ccc(NS(=O)(=O)c2ccc3c(c2)C2OCCC2C(c2ccc(C(=O)C(C)C)cc2)N3)cc1C (configuration not stated) | 27.4% (inactive) |
| N#Cc1c(N)nc2c(C#N)c(NC(=O)c3ccccc3)nn2c1-c1ccccc1 | 92.6% (inactive) |
| COc1cccc(Nc2nccc(Nc3ccc4[nH]ncc4c3)n2)c1 | -68.3% (active) |
| C[C@H]1[C@H]2[C@H]3CC[C@@H]4[C@@]5(C)C/C(=C/c6ccco6)C(=O)C(C)(C)[C@@H]5CC[C@@]4(C)[C@]3(C)CC[C@]23CO[C@]1(C)[C@@H](C(=O)/C=C\c1ccco1)C3 | 88.3% (inactive) |
| O=C(NCCCNc1cc(-c2cn(-c3ccccc3)nc2-c2cccc(O)c2)ccn1)c1ccccc1 | 21% (inactive) |
| COc1ccc(-c2csc(C3=C(O)CN(CCCN4CCCC4=O)C3=N)n2)cc1OC | 91.6% (inactive) |
| CCCCCc1nc2c(c3c1CCCC3)CCCC2 | 72.6% (inactive) |
| Clc1cccc(Cl)c1/C=C/c1cc(/C=C/c2c(Cl)cccc2Cl)[nH]n1 | 38.7% (inactive) |
| COC(=O)c1c2c(c(C)[n+]([O-])c1C)C(=O)C(NCc1ccc(F)c(Cl)c1)=CC2=O | 1.3% (active) |
| Cc1c(C)c2c(c(C)c1OCC(=O)O)CC[C@@](C)(CCC[C@@H](C)CCC[C@@H](C)CCCC(C)C)O2 | -3.06% [50 µM] (active) |
| c1c[nH]c(CNC2CCCCC2)c1 | 103% (inactive) |
| NC(=O)c1ccc[n+](Cc2ccc(Cl)cc2Cl)c1 | 70.1% (inactive) |
| Cc1ccc(Cl)c(NS(=O)(=O)c2ccc(-c3cnc(C4CC4)o3)cc2)c1 | 26.5% (inactive) |
| Cc1ccc(-c2cc3c(cc2O)C2CCCCC2(N2CCOCC2)O3)cc1 (configuration not stated) | 96.1% (inactive) |
| CC1=C([Se]CC(OC(=O)CC[Se]c2ccccc2)C(=O)NCCCCCC(=O)OCc2ccccc2)C(=O)c2ccccc2C1=O (configuration not stated) | 11.9% (inactive) |
| COc1cc(-c2nn(-c3ccccc3)cc2-c2ccnc(NCCNS(=O)(=O)c3ccc(Cl)cc3)n2)ccc1Cl | 13.3% (inactive) |

| Compound | growth |
| --- | --- |
| CC1=C(SCCC(=O)OC(C[Se]C2=C(C)C(=O)c3ccccc3C2=O)C(=O)NCCCCCC(=O)OCc2ccccc2)C(=O)c2ccccc2C1=O (configuration not stated) | 22.2% (inactive) |
| OC(c1cccc(-n2ccc(C(F)(F)F)n2)c1)c1cnccc1NC1CCCCCC1 (configuration not stated) | 50.2% (inactive) |
| O=C(Nc1cccc(Oc2nnc(Cl)c3ccccc23)c1)Nc1ccc(Cl)c(C(F)(F)F)c1 | -21.9% (active) |
| Cc1cc(NCCCCNc2ccnc3cc(Cl)ccc23)nc(Nc2ccc(C(=O)N3CCCC3)cc2)n1 | 24% (inactive) |
| N=C1C(c2nc(-c3ccc(Br)cc3)cs2)=C(O)CN1Cc1cccnc1 | 60.6% (inactive) |
| O=C(Nc1cccc(Cl)c1)c1cc(N=Nc2ccc([N+](=O)[O-])cc2Cl)ccc1O | 67.8% (inactive) |
| Cc1cccc(Cc2cnc(NC(=O)/C=C/c3ccco3)s2)c1 | 20% (inactive) |
| CNC(=O)NCC1OC(n2cnc3c(NC(=O)Nc4ccccc4)ncnc32)C(O[Si](C)(C)C(C)(C)C)C1CC(=O)N(C)OC (configuration not stated) | 2.06% (active) |
| CCN1C(=O)N(CC)C2Nn3c(s/c(=C\c4ccc(Cl)cc4Cl)c3=O)=NC21 (configuration not stated) | 33% (inactive) |
| CCN(CC)CCCCCCNc1cc(OC)c(Cl)c2cccnc12 | 96.7% (inactive) |
| c1csc(-c2c3ccc(=[N+]4CCCCC4)cc-3oc3cc(N4CCCCC4)ccc23)c1 | -56.2% (active) |
| COc1ccc(NC(=O)c2nc(-c3cc(OC)c(OC)c(OC)c3)n(-c3cccc4ccccc34)n2)cc1OC | 50.6% (inactive) |
| O=C(Cc1ccc(F)c(F)c1)Nc1cc(C2(C(F)(F)F)CC2)nn1Cc1ccccc1 | 9.17% (active) |
| N=c1sc(Cc2ccc(Cl)cc2)cn1CC(=O)c1ccc(F)cc1 | 66.7% (inactive) |
| COc1ccc(S(=O)(=O)NCCNc2nccc(-c3c(-c4cccc(F)c4)nc4sccn34)n2)cc1 | 22.5% (inactive) |
| COc1ccc2c(c1)O/C(=C\c1cccc(OCC(=O)Nc3nc4ccccc4s3)c1)C2=O | 95.8% (inactive) |
| Cc1c(C(=O)OC(=NC2CCCCC2)NC2CCCCC2)sc2c1c(=O)nc1c(C#N)n[nH]n12 | 108% (inactive) |
| COc1ccc(-c2nc(SC(C)C)nc(NNC(N)=S)c2C#N)cc1 | 49.2% (inactive) |
